Among all 2,300 compounds or so, about 1,500 (65%) were called active. The set was probably picked from earlier hits. This is one part of a sample in which actives are shown more often than they occur.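 Rule for the calls: active = mean inhibition over three repeats above a set limit taken from the earlier primary screen (cut at about 30% in these data); inactive = the rest.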

Inhibition data for three compounds are collected here from PubChem BioAssay AID493030 (The Scripps Research Institute Molecular Screening Center, 2011).

For this test, the target named is Platelet-activating factor acetylhydrolase 2, cytoplasmic (Homo sapiens) (UniProt Q99487). Kind of test: PAFAH2 enzyme inhibitors, confirmation, biochemical, fluorescence polarization, human (AID 493030).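 Note: inhibitor blocks binding of rhodamine activity probe so polarization falls; 0% = enzyme with DMSO and 100% = wells lacking PAFAH2 protein.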 The settings on record: recombinant PAFAH2, FP-rhodamine activity probe, at 3.39 µM, hits give high values. (Fluorescence polarisation rises when a labelled molecule tumbles more slowly, as on binding a larger partner.)
The term inhibition denotes the share of the control response that was lost under treatment. Consider `Cc1cccc(N2C(=O)NC(=O)/C(=C\c3cnn(-c4ccccc4)c3)C2=O)c1`, for which the inhibition was 35.3% (active).

As for `O=C(COC(=O)c1ccccc1)Nc1ccc(Cl)cc1C(=O)c1ccccc1`, the inhibition was 39.7% (active).

For `COc1cccc(N2C(=O)NC(=O)/C(=C\c3cn(C)c4ccccc34)C2=O)c1`, the inhibition was 36.5% (active).
